Measurements published in PubChem BioAssay (Tox21).
“And” between values parts separate entries of the source, which are not always exact repeats. Equal values may be shown once. Records with an inconclusive call do not appear. Some structures have more than one record in an assay (separate samples or runs), and their calls can disagree. The source made the active and inactive calls. Unless noted, calls follow the shape of the full dose curve.

Experiments:
[1] = Nuclear factor erythroid 2-related factor 2/antioxidant responsive element (Nrf2/ARE) small molecule agonists: luciferase reporter gene qHTS assay in human keratinocytes (AID 1919969); also: nearly all actives have a fitted effect of over 35% in size; also: potency is read from the fitted curve at half-maximal effect
[2] = target: Gonadotropin-releasing hormone receptor (Homo sapiens) (UniProt P30968); assay: Human gonadotropin-releasing hormone receptor (GnRHR) small molecule agonists, calcium flux assay in GnRHR-HEK293 cells (AID 1920063); also: nearly all actives have a fitted effect of over 35% in size; also: potency is read from the fitted curve at half-maximal effect
Procedure, shortened: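 Intracellular calcium rise is the read-out: engineered human GnRHR HEK293 cells, dye-loaded, are exposed to DMSO-dissolved compounds and fluorescence at Ex/Em 480/540 is tracked for 3 min.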

[3] = target: KiSS-1 receptor (Homo sapiens) (UniProt Q969F8); assay: Human kisspeptin (KISS1R) small molecule agonists, calcium flux assay in KISS1R-HEK293 cells (AID 1920064; active = well fitted activation curve with a large enough effect in the repeat runs; also: potency is read from the fitted curve at half-maximal effect)
Procedure, shortened: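 Concentration-response testing used 15 concentrations in triplicate on human KISS1R-expressing HEK293 cells. Calcium-dependent fluorescence (Ex/Em 480/540) was followed kinetically for 3 min after compound transfer.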

[4] = G protein-coupled receptor (GPCR) small molecule agonists, calcium flux assay: HEK293 wild type cell line counter screen (AID 1920065); also: potency is read from the fitted curve at half-maximal effect
Procedure, shortened: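 Fluorescence intensity signals activation. After overnight (18 h) culture and a 1 h calcium dye load at 37 C, compounds are added by pin tool and the plate read at 480/540 nm for 3 min in 1 s steps.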

[5] = p53 small molecule agonists, cell-based qHTS assay with human liver microsomes (AID 1963577);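 also: p53 response element beta-lactamase reporter cells with liver microsomes plus NADPH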
Procedure, shortened: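 16 h, 37 C exposure of p53RE-bla cells to compounds with human liver microsomes and NADPH (0.5 mg/mL final each); detection via LiveBLAzer mixture, 2 h dark at room temperature.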

[6] = p53 small molecule agonists, cell-based qHTS assay with human liver microsomes: qHTS cell viability counter screen (AID 1963579); also: nearly all actives have a fitted effect of over 45% in size
Procedure, shortened: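 In this multiplexed counter screen, the reporter plates were subsequently treated with CellTiter-Glo so that cell viability, reflected by luminescence, could be recorded for p53RE-bla cells dosed 16 h with compounds under microsomal activation (HLM and NADPH).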

[7] = p53 small molecule agonists, cell-based qHTS assay with rat liver microsomes: qHTS cell viability counter screen (AID 1963580); also: nearly all actives have a fitted effect of over 45% in size
Procedure, shortened: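 Cytotoxicity counter screen: intracellular ATP read by CellTiter-Glo luminescence in the p53 reporter wells. HCT-116 p53RE-bla cells were treated for 16 h at 37 C alongside rat liver microsomes and NADPH, each 0.5 mg/mL final.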

[8] = p53 small molecule agonists, cell-based qHTS assay: qHTS cell viability counter screen (AID 1963581); also: nearly all actives have a fitted effect of over 45% in size
Procedure, shortened: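 Luminescence from CellTiter-Glo, reflecting ATP content, serves as the cytotoxicity measure; it is taken after the 2 h reporter substrate step in HCT-116 p53RE-bla cells dosed for 16 h at 37 C.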

[9] = p53 small molecule agonists, cell-based qHTS assay (AID 1963582; active = well fitted activation curve with a large enough effect in the signal ratio in the repeat runs, not every such curve was filed as active; the % refers to the signal ratio; also: potency is read from the fitted curve at half-maximal effect)
Procedure, shortened: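 After plating, p53RE-bla cells sat 5 h in the incubator; compounds or DMSO vehicle were pinned in; a 16 h incubation at 37 C followed; FRET substrate was added and, 2 h later at RT, fluorescence was measured.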

[10] = target: 5-hydroxytryptamine receptor 2A (Homo sapiens) (UniProt P28223); assay: 5-hydroxytryptamine receptor 2A (HTR2A) small molecule antagonists, cell-based qHTS assay (AID 1963586); also: nearly all actives have a fitted effect of over 45% in size; also: potency is read from the fitted curve at half-maximal effect
Procedure, shortened: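 CHO cells stably expressing human HTR2A were plated for 18 h at 37 C, then loaded with calcium dye for 1 h. Compounds were preincubated 5 min at room temperature before DOI (4 nM solution) was added. Kinetic fluorescence was read for 3 min.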

[11] = target: 5-hydroxytryptamine receptor 2A (Homo sapiens) (UniProt P28223); assay: 5-hydroxytryptamine receptor 2A (HTR2A) small molecule agonists, cell-based qHTS assay (AID 1963587); also: nearly all actives have a fitted effect of over 30% in size; also: potency is read from the fitted curve at half-maximal effect
Procedure, shortened: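 Kinetic calcium-flux fluorescence (2 min, 1 sec intervals) after compound addition in agonist mode. HTR2A-CHO cells were cultured 18 h, then dye-loaded 1 h at 37 C.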

[12] = target: Muscarinic acetylcholine receptor M1 (Homo sapiens) (UniProt P11229); assay: Cholinergic receptor muscarinic 1 (CHRM1) small molecule antagonists, cell-based qHTS assay (AID 1963588); also: nearly all actives have a fitted effect of over 40% in size; also: potency is read from the fitted curve at half-maximal effect
Procedure, shortened: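 Compounds were tested at 15 concentrations in three independent runs. Dye-loaded CHRM1-CHO cells were exposed 5 min at room temperature before stimulation by acetylcholine added at 50nM. Intracellular calcium was read kinetically on FDSS for 3 min.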

[13] = target: Muscarinic acetylcholine receptor M1 (Homo sapiens) (UniProt P11229); assay: Cholinergic receptor muscarinic 1 (CHRM1) small molecule agonists, cell-based qHTS assay (AID 1963589); also: nearly all actives have a fitted effect of over 35% in size; also: potency is read from the fitted curve at half-maximal effect
Procedure, shortened: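 Fluorescent calcium dye reports M1 activation in stably transfected CHO cells. Compounds, 15 concentrations, added after 1 h dye loading at 37 C; kinetic reading at 1 sec intervals.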

[14] = target: D(2) dopamine receptor (Homo sapiens) (UniProt P14416); assay: Dopamine D2 receptor (DRD2) small molecule agonists, cell-based qHTS assay (AID 1963594); also: nearly all actives have a fitted effect of over 35% in size
Procedure, shortened: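 cAMP accumulation in DRD2-HEK293 cells measured by HTRF after 1 h detection; compounds added 10 min before NKH477 (200nM […]) forskolin-analogue stimulation, 30 min at room temperature, with Ro20-1724 present at 0.1 mM final.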

[15] = target: D(2) dopamine receptor (Homo sapiens) (UniProt P14416); assay: Dopamine D2 receptor (DRD2) small molecule antagonists, cell-based qHTS assay (AID 1963595; active = well fitted inhibition curve with a large enough effect in the signal ratio in the repeat runs, with a control signal flat; the % refers to the signal ratio)
Procedure, shortened: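 Readout: HTRF cAMP, cAMP-d2 competing with cellular cAMP for anti-cAMP cryptate, read after 1 h. Cells: DRD2-HEK293. Conditions: 0.1 mM Ro20-1724, 12 nM quinpirole, 200 nM NKH477, 30 min RT.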

[16] = p53 small molecule agonists, cell-based qHTS assay with rat liver microsomes (AID 1963578); also: potency is read from the fitted curve at half-maximal effect
Procedure, shortened: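 With rat liver microsomes and NADPH present (0.5 mg/mL final each), p53RE-bla cells are treated with compound for 16 h at 37 C. LiveBLAzer detection mixture is then applied for 2 h at room temperature in the dark.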

[17] = cAMP Responsive Elements (CRE) small molecule agonists, cell-based qHTS assay (AID 1963590)
Procedure, shortened: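 Compound exposure lasted 3 h at 37 C/5% CO2 in CRE-bla HEK 293T cells grown in assay medium with 10% dialyzed FBS and 25 mM HEPES. Reporter signal came from LiveBLAzer B/G FRET substrate, 2 h, room temperature.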

[18] = cAMP Responsive Elements (CRE) small molecule antagonists, cell-based qHTS assay (AID 1963591; active = well fitted inhibition curve with a large enough effect in the signal ratio in the repeat runs, not every such curve was filed as active; the % refers to the signal ratio)
Procedure, shortened: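 Stimulation used NKH477 at a final 0.25 uM for 3 h in compound-treated CRE-bla HEK293T cells, seeded 18 h beforehand. Reporter activity was measured with LiveBLAzer B/G FRET substrate after 2 h at room temperature.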

[19] = target: Beta-2 adrenergic receptor (Homo sapiens) (UniProt P07550); assay: Adrenergic beta2 receptor (ADRB2) small molecule antagonists, cell-based qHTS assay (AID 1963592); also: series mostly up to about 92 µM; nearly all actives have a fitted effect of over 50% in size
Procedure, shortened: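 Assay format: CHO-ADRB2 cells, 18-20hr seeding at 37C/5% CO2, then compound plus 1nM isoproterenol agonist mix for 0.5hr RT. Homogeneous time-resolved fluorescence cAMP detection after 1hr, expressed as 665/615 nm ratio.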

[20] = target: Beta-2 adrenergic receptor (Homo sapiens) (UniProt P07550); assay: Adrenergic beta2 receptor (ADRB2) small molecule agonists, cell-based qHTS assay (AID 1963593);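 also: CHO cells stably overexpressing human ADRB2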
Procedure, shortened: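 CHO cells stably over-expressing ADRB2 were plated overnight at 37C, then dosed with compounds plus a stimulation mix containing 100uM IBMX and 25uM Ro-20-1724 for 0.5hr at room temperature. cAMP was measured by HTRF competition, 1hr.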

Measured: Potency

Muscarinic acetylcholine receptor M1 (Homo sapiens), sequence (P11229 whole entry, looked up): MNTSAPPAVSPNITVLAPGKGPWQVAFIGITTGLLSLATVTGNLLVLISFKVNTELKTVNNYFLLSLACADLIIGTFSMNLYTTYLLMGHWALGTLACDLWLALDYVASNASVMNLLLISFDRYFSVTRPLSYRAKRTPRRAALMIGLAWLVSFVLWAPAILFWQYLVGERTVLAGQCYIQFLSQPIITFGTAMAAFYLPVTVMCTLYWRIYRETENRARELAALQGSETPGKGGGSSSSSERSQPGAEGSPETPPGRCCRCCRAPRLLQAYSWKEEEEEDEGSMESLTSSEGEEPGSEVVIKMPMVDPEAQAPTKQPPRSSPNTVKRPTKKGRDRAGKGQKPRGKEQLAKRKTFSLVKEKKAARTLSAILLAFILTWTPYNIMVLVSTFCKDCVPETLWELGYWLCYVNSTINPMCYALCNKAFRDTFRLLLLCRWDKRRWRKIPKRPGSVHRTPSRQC
5-hydroxytryptamine receptor 2A (Homo sapiens), sequence (P28223 whole entry, looked up): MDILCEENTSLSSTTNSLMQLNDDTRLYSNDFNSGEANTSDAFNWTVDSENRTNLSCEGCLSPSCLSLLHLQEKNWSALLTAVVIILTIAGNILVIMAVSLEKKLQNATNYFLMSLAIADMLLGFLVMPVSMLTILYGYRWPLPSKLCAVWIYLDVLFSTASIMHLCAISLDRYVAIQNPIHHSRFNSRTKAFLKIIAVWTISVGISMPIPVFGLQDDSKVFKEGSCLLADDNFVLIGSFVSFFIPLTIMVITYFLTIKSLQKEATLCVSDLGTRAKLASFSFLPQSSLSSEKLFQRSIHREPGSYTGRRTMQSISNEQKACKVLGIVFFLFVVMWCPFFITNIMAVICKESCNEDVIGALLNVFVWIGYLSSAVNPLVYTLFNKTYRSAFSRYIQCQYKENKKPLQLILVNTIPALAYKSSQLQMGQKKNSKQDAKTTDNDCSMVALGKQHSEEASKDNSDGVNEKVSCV
D(2) dopamine receptor (Homo sapiens), sequence (P14416 whole entry, looked up): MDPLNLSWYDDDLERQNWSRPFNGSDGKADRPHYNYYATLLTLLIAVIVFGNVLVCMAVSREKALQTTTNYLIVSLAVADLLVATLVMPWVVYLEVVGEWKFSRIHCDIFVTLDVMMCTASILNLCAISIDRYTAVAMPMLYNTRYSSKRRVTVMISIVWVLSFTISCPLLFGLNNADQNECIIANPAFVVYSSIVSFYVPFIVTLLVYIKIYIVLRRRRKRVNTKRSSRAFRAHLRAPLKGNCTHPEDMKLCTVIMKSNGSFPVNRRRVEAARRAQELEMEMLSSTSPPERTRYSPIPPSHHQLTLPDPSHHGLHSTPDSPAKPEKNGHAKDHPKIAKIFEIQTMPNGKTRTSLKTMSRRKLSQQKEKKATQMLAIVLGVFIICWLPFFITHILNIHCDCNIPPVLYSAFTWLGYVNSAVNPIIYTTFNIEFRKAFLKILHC
Gonadotropin-releasing hormone receptor (Homo sapiens), sequence (P30968 whole entry, looked up): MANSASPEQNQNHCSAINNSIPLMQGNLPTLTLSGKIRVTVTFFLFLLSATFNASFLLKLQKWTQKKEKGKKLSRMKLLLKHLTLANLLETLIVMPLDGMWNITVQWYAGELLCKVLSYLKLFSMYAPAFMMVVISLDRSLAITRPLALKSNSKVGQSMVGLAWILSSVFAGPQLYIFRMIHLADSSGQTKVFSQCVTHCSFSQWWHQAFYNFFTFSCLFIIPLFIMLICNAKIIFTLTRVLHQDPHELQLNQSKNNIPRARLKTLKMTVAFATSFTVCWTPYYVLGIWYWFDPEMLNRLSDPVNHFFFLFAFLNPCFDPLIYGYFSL
Beta-2 adrenergic receptor (Homo sapiens), sequence (P07550 whole entry, looked up): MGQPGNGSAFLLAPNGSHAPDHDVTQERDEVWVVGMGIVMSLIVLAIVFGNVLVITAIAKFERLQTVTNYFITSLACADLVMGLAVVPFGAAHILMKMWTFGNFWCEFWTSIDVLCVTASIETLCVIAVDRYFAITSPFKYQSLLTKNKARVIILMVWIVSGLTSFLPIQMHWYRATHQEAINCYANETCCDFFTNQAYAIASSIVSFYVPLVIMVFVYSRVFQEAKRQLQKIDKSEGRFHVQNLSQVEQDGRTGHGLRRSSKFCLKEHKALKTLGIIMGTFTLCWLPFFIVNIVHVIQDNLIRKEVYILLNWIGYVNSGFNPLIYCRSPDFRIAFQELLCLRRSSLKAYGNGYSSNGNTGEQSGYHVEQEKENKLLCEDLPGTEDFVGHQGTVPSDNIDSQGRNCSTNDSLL
KiSS-1 receptor (Homo sapiens), sequence (Q969F8 whole entry, looked up): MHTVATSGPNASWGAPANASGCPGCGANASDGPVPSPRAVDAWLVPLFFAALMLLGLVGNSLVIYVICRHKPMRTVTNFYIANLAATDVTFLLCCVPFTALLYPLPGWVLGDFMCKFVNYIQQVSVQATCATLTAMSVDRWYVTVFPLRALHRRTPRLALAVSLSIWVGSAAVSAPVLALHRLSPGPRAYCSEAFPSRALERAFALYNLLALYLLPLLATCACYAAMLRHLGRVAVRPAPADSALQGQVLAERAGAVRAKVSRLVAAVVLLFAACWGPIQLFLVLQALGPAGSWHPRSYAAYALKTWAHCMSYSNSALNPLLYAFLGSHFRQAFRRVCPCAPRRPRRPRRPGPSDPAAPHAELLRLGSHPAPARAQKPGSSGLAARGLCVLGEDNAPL

Nc1ccc2cc3ccc(N)cc3nc2c1
active: [1] 1.54 µM and 6.68 µM | [2] 38.9 µM and 16.9 µM | [3] 49 µM and 23.9 µM | [4] 38.9 µM and 16.9 µM | [9] 1.82 µM | [11] 19.5 µM and 19 µM | [13] 43.6 µM and 23.9 µM
inactive: [5] | [6] | [7] | [8] | [10] | [12] | [14] | [15]

CC(Cc1ccc(O)c(O)c1)C(C)Cc1ccc(O)c(O)c1 (configuration not stated)
active: [1] 68.6 µM
inactive: [2] | [3] | [4] | [5] | [16] | [6] | [8] | [13] | [14] | [15]

CCCCCCCCCCCC(=O)[O][Sn]([CH2]CCC)([CH2]CCC)[O]C(=O)CCCCCCCCCCC
inactive: [2] | [3] | [4] | [5] | [16] | [7] | [8] | [9] | [10] | [11] | [12] | [13] | [17] | [18] | [19] | [20] | [14] | [15]
active: [1] 33.5 µM

c1ccc(OCc2ccc(CCCN3CCOCC3)cc2)cc1
active: [10] 20.5 µM | [12] 2.05 µM
inactive: [1] | [2] | [3] | [4] | [5] | [6] | [7] | [8] | [11] | [13] | [17] | [19] | [14] | [15]

O=C(CCCCCCC(=O)Nc1ccccc1)NO
inactive: [2] | [3] | [4] | [5] | [16] | [7] | [8] | [9] | [10] | [11] | [12] | [13] | [19] | [20] | [14]
active: [1] 8.41 µM

CO[C@@]12[C@H](COC(N)=O)C3=C(C(=O)C(C)=C(N)C3=O)N1C[C@@H]1N[C@@H]12
inactive: [2] | [3] | [4] | [5] | [8] | [17] | [18]
active: [1] 11.9 µM | [16] 4.46 µM | [9] 15.8 µM

CC/C=C\C/C=C\C/C=C\CCCCCCCC(=O)OC
inactive: [2] | [3] | [4] | [5] | [16] | [10] | [12] | [13] | [18] | [20] | [14]
active: [1] 27.3 µM

C#C[C@]1(O)CC[C@H]2[C@@H]3CCc4cc(OC5CCCC5)ccc4[C@H]3CC[C@@]21C
inactive: [1] | [2] | [3] | [4] | [5] | [16] | [8] | [9] | [10] | [11] | [12] | [13] | [18] | [19] | [20] | [14]

CC1(O)CSC(C)(O)CS1 (configuration not stated)
active: [1] 30.6 µM
inactive: [2] | [3] | [4] | [5] | [6] | [7] | [8] | [9] | [10] | [11] | [12] | [13] | [17] | [18] | [19] | [14] | [15]

CSc1ccc2c(c1)C(N1CCN(C)CC1)Cc1ccccc1S2 (configuration not stated)
active: [12] 0.729 µM
inactive: [1] | [2] | [3] | [4] | [5] | [6] | [7] | [8] | [11] | [13] | [19] | [14]

COCCOC(=O)CC#N
inactive: [1] | [2] | [3] | [4] | [5] | [6] | [7] | [8] | [9] | [11] | [12] | [13] | [17] | [18] | [20] | [15]

CCc1ccc(C(c2ccc(CC)cc2)C(Cl)Cl)cc1
inactive: [2] | [3] | [4] | [5] | [6] | [7] | [8] | [9] | [10] | [12] | [13] | [17] | [18] | [19] | [20] | [14] | [15]
inactive and 27.3 µM (active): [1]

N#C/C(=C1/SC[C@@H](c2ccc(Cl)cc2Cl)S1)n1ccnc1
inactive: [1] | [2] | [3] | [4] | [5] | [16] | [6] | [8] | [10] | [11] | [12] | [13] | [19] | [20] | [15]

CC(O)C#CC(C)O (configuration not stated)
active: [1] 21.5 µM
inactive: [2] | [3] | [4] | [5] | [16] | [7] | [8] | [10] | [11] | [12] | [13] | [17] | [18] | [19] | [14] | [15]

CCCCc1ccc2nc(NC(=O)OC)[nH]c2c1
inactive: [2] | [3] | [4] | [5] | [16] | [10] | [11] | [12] | [13] | [18] | [19] | [20] | [14] | [15]
active: [1] 4.22 µM
